PubChem BioAssay (NCI)
This is part of a sample that, as a whole, favours compounds with a hit. Of some 83,000 tested, about 20% had one in any assay.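 Negative percent growth values reflect cell death: -40 means 40% of the cells present at the start died, and -100 means all died.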 Calls of active or inactive are those of the source. Rule for the calls: active = growth percent below 10; inactive = the rest.

Assays:
Assay in all cases: NCI-60 one-dose screen, 48 h (100 = growth as untreated, 0 = no growth, -100 = all killed)
Settings in all cases: 10 µM unless noted
[1] = test system: SR leukemia
[2] = test system: RPMI-8226 leukemia
[3] = test system: OVCAR-8 ovarian
[4] = test system: OVCAR-5 ovarian
[5] = test system: OVCAR-4 ovarian
[6] = test system: SK-OV-3 ovarian
[7] = test system: IGROV1 ovarian
[8] = test system: HS 578T breast
[9] = test system: NCI/ADR-RES ovarian
[10] = test system: OVCAR-3 ovarian

Measured: growth

COc1ccc(/C=C(/C(=O)N2CCCCC2)c2cc(OC)c(OC)c(OC)c2)cc1
inactive: [1] 13.6% | [2] 15.7% | [3] 34.4% | [4] 35.1% | [5] 56.8% | [6] 27.6% | [7] 42% | [8] 20.9%
active: [9] 6.26%

CCCCCCCCCc1cc[n+](CC(=O)c2ccc([N+](=O)[O-])cc2)cc1
inactive: [3] 11.7% | [4] 18.9% | [5] 19.8% | [6] 50% | [7] 26.6% | [9] 66.3%
active: [1] -14.3% | [2] -25.8%

CCOc1nc(-c2ccccc2)cc2c(O)c(C(=O)N/N=C/c3ccccc3O)[nH]c(=O)c12
active: [9] 5.38%
inactive: [1] 28.2% | [2] 99.3% | [3] 65.4% | [4] 89.7% | [5] 93% | [6] 102% | [7] 50.1% | [8] 66.1%

CC1=C(C)C[C@]2(C(=O)O[C@H]3CCCC[C@@H]32)[S@](=O)C1
inactive: [1] 92.3% | [2] 111% | [3] 105% | [4] 114% | [5] 106% | [6] 110% | [7] 113% | [8] 107% | [9] 104%

CNCCCNCCCCNCCCN1C(=O)c2ccc3c4c(ccc(c24)C1=O)C(=O)N(CCCNCc1ccccc1OC)C3=O
inactive: [1] 12% | [2] 15% | [3] 41.9% | [4] 55.9% | [6] 54.4% | [7] 12.7% | [8] 12.5% | [9] 43.4%
active: [5] -10.8%

O=C1C(=O)c2ccccc2C(O)=C1CCCc1ccc(C2CCCC2)cc1
active: [1] -49.3% | [2] 7.4%
inactive: [3] 31.7% | [4] 24.9% | [5] 23.4% | [6] 55% | [7] 50.8% | [8] 31.7% | [9] 37.6%

Cc1ccnc2c(NC(C)CCCN)cc(O)c(O)c12 (stereo unspecified)
inactive: [1] 79.7% | [2] 95.2% | [3] 64.9% | [4] 79.7% | [5] 20% | [6] 99.9% | [7] 103% | [8] 80.6% | [9] 87.5%

COC1=CC(c2ccc[nH]2)=N/C1=C\c1[nH]c(C)c(C(=O)CCCCC(=O)NC(C)(C)C)c1C
inactive: [1] 83.4% | [2] 35.4% | [3] 28.2% | [4] 48.3% | [5] 39.6% | [6] 102% | [10] 18.4% | [9] 30.1%

CC(=O)OC1/C=C\CC/C=C\C1 (stereo unspecified)
inactive: [1] 104% | [2] 101% | [3] 98.8% | [4] 97.4% | [5] 107% | [6] 105% | [7] 110% | [8] 101% | [9] 122%

COc1cc(NC(C)CCCN)c2nc(C)ccc2c1OC (stereo unspecified)
inactive: [1] 17.7% | [2] 69.1% | [3] 119% | [4] 95.6% | [5] 94.6% | [6] 107% | [7] 103% | [8] 105% | [9] 101%

Cc1ccc(CC(=O)O)c(C)c1
inactive: [1] 94.1% | [2] 104% | [3] 100% | [4] 98.8% | [5] 105% | [6] 108% | [7] 112% | [8] 101% | [9] 101%

CC(CCN1CCN(CCC(C)CC(C)(C)C)C1CC(C)CC(C)(C)C)CC(C)(C)C (stereo unspecified)
active: [1] 5.62%
inactive: [2] 76.4% | [3] 89.8% | [4] 90.4% | [5] 98.2% | [7] 81.7% | [10] 73.3% | [8] 112% | [9] 98.3%

COc1ccc(C2CC(=O)c3c(O)cc(OC4OC(COC5OC(C)C(O)C(O)C5O)C(O)C(O)C4O)cc3O2)cc1O (stereo unspecified)
inactive: [1] 130% | [2] 123% | [3] 94.8% | [4] 96.7% | [5] 103% | [6] 118% | [7] 37.7% | [8] 106% | [9] 109%

CC(=O)c1ccc2c(c1)c1ccccc1n2C
inactive: [1] 77.9% | [2] 93.2% | [3] 95.4% | [4] 108% | [5] 115% | [6] 96.5% | [7] 87.6% | [10] 108% | [9] 91.2%

COc1cc(-c2nn(-c3ccc(NC(=O)Nc4cc(C(F)(F)F)cc(C(F)(F)F)c4)cc3)cc2-c2ccncc2)ccc1Cl
inactive: [4] 18.8%
active: [1] -0.776% | [2] -2.24% | [3] 9.59% | [5] -12.2% | [6] -3.31% | [7] 8.43% | [8] -34% | [9] 3.86%

CC(=O)Nc1nc(C)c(C(=O)NNC(=O)Nc2ccccc2)s1
inactive: [1] 95.9% | [2] 91.7% | [3] 113% | [4] 108% | [5] 109% | [6] 105% | [7] 141% | [8] 102% | [9] 98.6%

COc1cc(/C(=C2/O[C@@H]([C@H]3COC(C)(C)O3)[C@H]3OC(C)(C)O[C@@H]23)c2ccc3c(c2)OCO3)cc(OC)c1OC
inactive: [1] 80.9% | [2] 73.7% | [4] 59.2% | [5] 58.1% | [6] 63.1% | [10] 74.8% | [9] 44.4%
active: [3] 4.49%

N=c1c2c(=O)n3c(nc2nc2sc4ccc(Cl)cc4n12)-c1ccccc1Sc1ccccc1-3
inactive: [3] 19.8% | [4] 48.2% | [6] 19.5% | [8] 35.1% | [9] 12.3%
active: [1] 5.86% | [2] 7.72% | [5] 0.243% | [7] 2.34%

CCOC(=O)c1cc(C(=O)c2ccc(Br)cc2)n2cc(C)cc(C)c12
inactive: [1] 98.1% | [2] 83.7% | [3] 102% | [4] 115% | [5] 91.6% | [6] 86.2% | [7] 102% | [8] 89.2% | [9] 99.6%

O=C(O)CS(=O)c1ccc(Cl)cc1 (stereo unspecified)
inactive: [1] 84.9% | [2] 116% | [3] 99% | [4] 95.5% | [5] 114% | [6] 107% | [7] 115% | [9] 109%

O=C1C(Cl)=C(Nc2ccc(Nc3ccccc3)c(NC3=C(Cl)C(=O)c4ccccc4C3=O)c2)C(=O)c2ccccc21
inactive: [1] 44.6% | [2] 27.4% | [3] 71.5% | [4] 141% | [5] 54.8% | [6] 80.5% | [7] 68.6% | [9] 86.4%

Cc1nc(N)sc1C(=O)NCCO
inactive: [1] 161% | [2] 115% | [3] 102% | [4] 107% | [5] 113% | [6] 113% | [7] 118% | [8] 109% | [9] 122%

COc1ccc(/C(=C(\c2ccccc2)[N+](=O)[O-])c2ccc(OCCN3CCCC3)cc2)cc1
inactive: [1] 21.8% | [2] 37% | [3] 92.6% | [4] 75.3% | [5] 81.8% | [6] 99% | [10] 100% | [9] 84.3%

CC(=O)Nc1nc(C)c(C(=O)NNS(=O)(=O)c2ccccc2)s1
inactive: [1] 155% | [2] 135% | [3] 101% | [4] 106% | [5] 112% | [6] 109% | [8] 112% | [9] 118%
active: [7] 9.33%

O=C(O)c1ccc(-c2nn(-c3ccc(C(=O)O)cc3)cc2CNc2ccc(Br)cc2)cc1
inactive: [1] 107% | [2] 108% | [3] 104% | [4] 102% | [5] 104% | [6] 102% | [7] 115% | [8] 107% | [9] 112%

CC(=O)OCC(=O)[C@@]1(O)[C@H](C)C[C@H]2[C@@H]3C=C(C)C4=Cc5c(cnn5-c5ccc(F)cc5)C[C@]4(C)[C@H]3[C@@H](O)C[C@@]21C
inactive: [3] 32.7% | [4] 16.9% | [5] 38.8% | [6] 23.9% | [7] 16% | [9] 18.6%
active: [1] 0.104% | [2] -16.8%

COCn1c(C(=O)OC)cc2oc(/C=C3/SC(=S)N(N)C3=O)cc21
inactive: [1] 45.7% | [2] 79.2% | [3] 98% | [4] 108% | [5] 97.2% | [6] 89.6% | [10] 81.1% | [8] 55.8% | [9] 112%

COC(=O)/C=C1/CCCCC1(C)C(=O)OC (stereo unspecified)
inactive: [1] 92.8% | [2] 101% | [3] 98.4% | [4] 118% | [5] 103% | [7] 107% | [10] 118% | [8] 105% | [9] 111%

COc1ccc(Cn2cc3c(c2-c2ccccc2)CCc2cnoc2-3)cc1OC
inactive: [1] 18.4% | [2] 22.6% | [3] 38.9% | [4] 75.6% | [5] 41.5% | [7] 37.7%
active: [6] 8.39% | [8] 5.72% | [9] 6.32%

COc1ccc(CN2C(=O)/C(=C\C(=O)c3ccc(OCCN4CCCC4)cc3)c3ccccc32)cc1
inactive: [3] 86.5% | [4] 77.6% | [5] 60.4% | [6] 101% | [7] 81.4% | [8] 84.2% | [9] 85.8%
active: [1] -14.2% | [2] -4.7%

C[C@]12C=CC(=O)C=C1[C@@H](F)C[C@@H]1[C@@H]2[C@@H](O)C[C@@]2(C)[C@H]1CC[C@]2(O)C(=O)CO
inactive: [1] 106% | [2] 72.7% | [3] 83.9% | [4] 77.2% | [5] 106% | [6] 71.3% | [10] 96.3% | [9] 91.5%
